mcGAS RapidFire – inhibitors of Mus musculus cyclic GMP-AMP synthase, initial high-throughput assay, cell-free, RapidFire MS. recombinant mouse cGAS, cGAMP by RapidFire MS. AID 1259397, 2018. inhibition, % at 12.5 µM. hit rate 0.18% among 130,000. Q8C6L5;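 active = inhibition of cGAS enzyme activity at or above 60%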;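 also: enzyme stimulated by 45 bp dsDNA with ATP and GTP substrates; cGAMP share of summed cGAMP plus half ATP and half GTP signals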
Target sequence (Q8C6L5 whole entry, looked up): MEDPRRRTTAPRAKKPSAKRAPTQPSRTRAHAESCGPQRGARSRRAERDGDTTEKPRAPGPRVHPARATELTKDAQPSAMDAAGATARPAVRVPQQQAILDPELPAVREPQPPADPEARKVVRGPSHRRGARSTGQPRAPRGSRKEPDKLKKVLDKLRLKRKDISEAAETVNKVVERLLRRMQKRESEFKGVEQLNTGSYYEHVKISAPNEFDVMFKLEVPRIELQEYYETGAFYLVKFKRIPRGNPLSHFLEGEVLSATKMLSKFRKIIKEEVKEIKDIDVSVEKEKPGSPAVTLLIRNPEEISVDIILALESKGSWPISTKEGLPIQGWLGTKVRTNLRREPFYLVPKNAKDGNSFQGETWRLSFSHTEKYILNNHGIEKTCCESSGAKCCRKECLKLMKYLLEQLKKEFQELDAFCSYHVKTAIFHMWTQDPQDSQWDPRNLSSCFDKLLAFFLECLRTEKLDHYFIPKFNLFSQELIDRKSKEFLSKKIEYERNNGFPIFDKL
Starred values were filed as active, the others as inactive; ! = not confirmed by another sample. The sample as a whole holds a higher share of hits than the screen did.

SMILES	mcGAS RapidFire
Cc1oc(C)c(C(=O)Nc2cccc(N3CCCC3=O)c2)c1C	-3
N#Cc1ccc(N=Nc2c(-c3ccc([N+](=O)[O-])cc3)[nH]n(-c3ccccc3)c2=O)cc1	-3
COC(=O)c1cc2c(=O)n(-c3ccc(C(C)C)cc3)ccc2nc1C	-7
O=C(CC1Cn2ncc(-c3ccc(Cl)cc3)c2NC1=O)NC1CCCCC1 (configuration not stated)	-34
CCN(CC)CCN(c1ccc2c(c1)OCCO2)S(=O)(=O)c1ccc(C)cc1	-4
O=c1c(N=Nc2cccc([N+](=O)[O-])c2)c(-c2ccccc2)[nH]n1-c1ccccc1	-6
COCCN(Cc1ccco1)S(=O)(=O)Cc1cccc(C)c1	89*
COc1cccc(C=CC(=O)c2ccc(Cl)c(Cl)c2)c1OC	9
Cc1cc(C=C2C(=O)NC(=S)NC2=O)c(C)n1CC(F)(F)F	74*
CC(=O)C1=NN(c2ccccc2)C2(N3CCOCC3)CCCC12 (configuration not stated)	4
O=C(CSc1nc2c(c(=O)n1-c1ccccc1)SCC2)N1CCCCCC1	-6
C/C(=N/N=C1\NC(=O)C(CC(=O)Nc2cccc(C)c2C)S1)c1ccc(Cl)cc1 (configuration not stated)	-26
Cc1[nH]n(-c2nc3ccccc3[nH]2)c(=O)c1C	29
Cc1cc(NN=Cc2ccccn2)nc2ccccc12	-3
O=S(=O)(CCS(=O)(=O)c1ccccc1)OCC(F)(F)F	1
CC1=C(c2ccc(F)cc2)[N+](=O)C(C)(C)N1[O-]	-9
COc1ccc(CNc2ccccc2-n2cccn2)cc1C	-1
COc1cccc(C)c1C(=O)N1CCOC(c2ccc(Cl)c(Cl)c2)C1 (configuration not stated)	-1
O=c1/c(=C/c2cccc([N+](=O)[O-])c2)sc2nc3cc(Br)cnc3n12	28
CC1Sc2ccccc2N(Cc2ccc(F)c(Cl)c2)C1=O (configuration not stated)	24
FC(F)(F)c1cccc(CCC2CCCN(Cc3cnc[nH]3)C2)c1 (configuration not stated)	-15
O=c1c(O)c(-c2cc(O)c(O)c(O)c2)oc2cc(O)cc(O)c12	94*
CN(C)C(=O)Cc1ccccc1NC(=O)NCCCn1ccnc1	94*
NC(=O)Nc1cccc(CNC(=O)CCc2ccccc2Br)c1	8
COc1cccc2c1C(=O)c1c(O)c3c(c(O)c1C2=O)C[C@@](O)(C(=O)CO)C[C@@H]3O[C@H]1C[C@H](N)[C@@H](O)[C@H](C)O1	98*!
SMILES	mcGAS RapidFire
CC(C)OP(=O)(OC(C)C)c1nn(-c2ccc([N+](=O)[O-])cc2)c(=N)s1	46
O=C1NC2(CCOc3ccccc32)C(=O)N1CCN1C(=O)c2ccccc2C1=O (configuration not stated)	-10
COCCN(Cc1ccco1)C(=O)CNc1ccccc1Cl	5
CN1CC2(CCCN(Cc3nc4ccccc4s3)C2)OC1=O (configuration not stated)	-25
Cc1oc2ncn(C)c(=O)c2c1C(=O)Nc1cccc(COCC2CC2)c1	94*
Cc1nc(C(=O)N(c2ccccc2S(C)(=O)=O)C(C)C)ccc1C#N	0
O=c1oc2ccccc2cc1-c1csc(NN=Cc2ccccc2)n1	-7
CC(C)(C)/[N+]([O-])=C/c1ccc(S(=O)(=O)O)cc1S(=O)(=O)O	-6
Nc1c2ccccc2nc2ccccc12 (tested in a mixture with another compound)	41
CCn1c(C2CCCNC2)nn(Cc2cc(OC)ccn2)c1=O (configuration not stated)	61*!
Cc1ccc(NC(=O)c2ccc(S(N)(=O)=O)c(C)c2)cc1C	-11
COc1ccccc1-c1cc(C(=O)O)nc2cc(-c3ccc(Cl)cc3)nn12	-4

High-throughput results from PubChem BioAssay.
